According to PubChem BioAssay (NCATS):
Results filed as inconclusive are left out. Activity calls are given as the source filed them. Calls come from the whole dose curve; as a rule, active = well fitted curve in the direction sought with a large enough effect; inconclusive = small, poorly fitted or top-dose-only effect, or another doubt; inactive = no such curve, though single readings can be large; an effect the other way counts as inactive or inconclusive.

How the values were obtained:
[1] = system: MCC-13; test: qHTS assay to identify novel small-molecules to repurpose for Merkel cell carcinoma treatment (AID 1296009); settings: MCC and control cell lines, CellTiter-Glo viability, 72 h; series mostly up to 46 µM; note: nearly all actives have a fitted effect of over 60% in size
In short: (§1)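 After compound transfer in DMSO, plates were kept 72 hr at 37 degree celsius. Luminescent ATP signal from CellTiter-Glo served as viability measure, normalized against DMSO and no-cell controls.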

[2] = system: MCC-26; test: as above; settings: MCC and control cell lines, CellTiter-Glo viability, 72 h; series mostly up to 46 µM
In short: as §1

[3] = system: MKL-1; test: as above; settings: MCC and control cell lines, CellTiter-Glo viability, 72 h; series mostly up to 46 µM
In short: as §1

[4] = system: MKL-2; test: as above; settings: MCC and control cell lines, CellTiter-Glo viability, 72 h; series mostly up to 46 µM
In short: as §1

[5] = system: UISO; test: as above; settings: MCC and control cell lines, CellTiter-Glo viability, 72 h; series mostly up to 46 µM
In short: as §1

[6] = system: WaGa; test: as above; settings: MCC and control cell lines, CellTiter-Glo viability, 72 h; series mostly up to 46 µM
In short: as §1

[7] = system: C33A; test: Primary qHTS to identify gynecologic anti-cancer compounds using libraries of approved drugs and bioactive compounds (AID 1345084); settings: Gynecologic cancer cell panel viability, ATPlite luminescence, 48 h; series mostly up to 57.5 µM; note: nearly all actives have a fitted effect of over 55% in size
In short: (§2)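 Five-concentration response, 48 h; readout is ATP-driven luciferase luminescence.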

[8] = system: CAOV3; test: as above; settings: Gynecologic cancer cell panel viability, ATPlite luminescence, 48 h; series mostly up to 57.5 µM
In short: as §2

[9] = system: CASKI; test: as above; settings: Gynecologic cancer cell panel viability, ATPlite luminescence, 48 h; series mostly up to 57.5 µM
In short: as §2

[10] = system: Es-2; test: as above; settings: Gynecologic cancer cell panel viability, ATPlite luminescence, 48 h; series mostly up to 57.5 µM
In short: as §2

[11] = system: HeLa; test: as above; settings: Gynecologic cancer cell panel viability, ATPlite luminescence, 48 h; series mostly up to 57.5 µM
In short: as §2

[12] = system: Hek293T; test: as above; settings: Gynecologic cancer cell panel viability, ATPlite luminescence, 48 h, control line for the selectivity index; series mostly up to 57.5 µM
In short: as §2

[13] = system: JEG-3; test: as above; settings: Gynecologic cancer cell panel viability, ATPlite luminescence, 48 h; series mostly up to 57.5 µM
In short: as §2

[14] = system: OV90; test: as above; settings: Gynecologic cancer cell panel viability, ATPlite luminescence, 48 h; series mostly up to 57.5 µM
In short: as §2

[15] = system: PA-1; test: as above; settings: Gynecologic cancer cell panel viability, ATPlite luminescence, 48 h; series mostly up to 57.5 µM
In short: as §2

[16] = system: SKOV3; test: as above; settings: Gynecologic cancer cell panel viability, ATPlite luminescence, 48 h; series mostly up to 57.5 µM
In short: as §2

[17] = system: Tov-21-G; test: as above; settings: Gynecologic cancer cell panel viability, ATPlite luminescence, 48 h; series mostly up to 57.5 µM
In short: as §2

[18] = system: Tov112D; test: as above; settings: Gynecologic cancer cell panel viability, ATPlite luminescence, 48 h; series mostly up to 57.5 µM
In short: as §2

[19] = Drug repurposing screens with cells derived from glioblastoma tumor samples (AID 1345199); settings: GBM patient neurospheres viability, ATP luminescence, 48 h; note: nearly all actives have a fitted effect of over 40% in size; note: potency is the fitted concentration of half-maximal effect
In short: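 Four patient lines of CD133+ GBM neurospheres were screened at several concentrations; hits were retested in those lines plus three slower-growing GBM lines, using 48-hour treatment and ATP-based viability.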

[20] = at 45.9 µM (top of the series), tumour line B
[21] = at 45.9 µM (top of the series), tumour line D
[22] = at 91.6 µM (top of the series), tumour line B
[23] = at 91.6 µM (top of the series), tumour line D
% is set by controls: 0 for no effect and ±100 for the full control effect.

c1cc2c(c(N3CCNCC3)c1)OCCO2
inactive: Potency [1] | Potency [2] | Potency [3] | Potency [4] | Potency [5] | Potency [6] | Potency [7] | Potency [8] | Potency [9] | Potency [10] | Potency [11] | Potency [12] | Potency [13] | Potency [14] | Potency [15] | Potency [16] | Potency [17] | Potency [18] | activity, negative = cell killing [19, 20] -7.8% | activity, negative = cell killing [19, 21] -0.968%

CN1C[C@@H](NS(=O)(=O)N(C)C)C[C@@H]2c3cccc4c3c(cn4C)C[C@H]21
active: Potency ([19]; tumour line A) 10 µM
inactive: Potency [1] | Potency [2] | Potency [3] | Potency [4] | Potency [5] | Potency [6] | Potency [7] | Potency [9] | Potency [10] | Potency [11] | Potency [12] | Potency [13] | Potency [14] | Potency [15] | Potency [16] | Potency [17] | Potency [18] | activity, negative = cell killing [19, 20] -15.4% | activity, negative = cell killing [19, 21] -25.6%

CC(C)=C[C@@H]1[C@@H](C(=O)OCc2coc(Cc3ccccc3)c2)C1(C)C
inactive: Potency [1] | Potency [2] | Potency [3] | Potency [4] | Potency [5] | Potency [7] | Potency [9] | Potency [10] | Potency [11] | Potency [12] | Potency [13] | Potency [14] | Potency [15] | Potency [16] | Potency [17] | Potency [18] | activity, negative = cell killing [19, 20] -21% | activity, negative = cell killing [19, 21] -13.8%

C[C@]12CC[C@H]3[C@@H](CCC4=CC(=O)CC[C@@]43C)[C@@H]1CC[C@@H]2C(=O)O
inactive: Potency [1] | Potency [2] | Potency [3] | Potency [4] | Potency [5] | Potency [6] | Potency [7] | Potency [9] | Potency [10] | Potency [12] | Potency [13] | Potency [14] | Potency [15] | Potency [16] | Potency [17] | Potency [18]

O=C(O)CCCCCCNC1c2ccccc2CCc2ccccc21
inactive: Potency [1] | Potency [2] | Potency [3] | Potency [4] | Potency [6] | Potency [7] | Potency [9] | Potency [10] | Potency [11] | Potency [12] | Potency [13] | Potency [14] | Potency [15] | Potency [17] | Potency [18] | activity, negative = cell killing [19, 20] 2.2% | activity, negative = cell killing [19, 21] -6.72%

CCCCCCCCC(=O)NCc1ccc(O)c(OC)c1
inactive: Potency [1] | Potency [2] | Potency [3] | Potency [4] | Potency [5] | Potency [6] | Potency [8] | Potency [9] | Potency [11] | Potency [12] | Potency [13] | Potency [14] | Potency [17] | activity, negative = cell killing [19, 20] -1.62% | activity, negative = cell killing [19, 21] -6.9%
active: Potency ([19]; tumour line A) 12.6 µM

CCOC(=O)C1(c2ccccc2)CCN(CCc2ccc(N)cc2)CC1
inactive: Potency [1] | Potency [2] | Potency [3] | Potency [4] | Potency [6] | Potency [7] | Potency [8] | Potency [9] | Potency [10] | Potency [11] | Potency [12] | Potency [13] | Potency [14] | Potency [15] | Potency [16] | Potency [17] | Potency [18]

C[C@H]1C(=O)O[C@@H]2CCN3CC=C(COC(=O)[C@](C)(O)[C@]1(C)O)[C@H]23
inactive: Potency [1] | Potency [2] | Potency [3] | Potency [4] | Potency [5] | Potency [6] | Potency [7] | Potency [9] | Potency [10] | Potency [11] | Potency [12] | Potency [13] | Potency [14] | Potency [15] | Potency [17] | Potency [18] | activity, negative = cell killing [19, 20] -12.9% | activity, negative = cell killing [19, 21] -22.3% | activity, negative = cell killing ([19]; at 46 µM (top of the series), tumour line A) -27.9%

COc1ccc2[nH]cc(CCN(C(C)C)C(C)C)c2c1
inactive: Potency [1] | Potency [2] | Potency [3] | Potency [5] | Potency [6] | Potency [7] | Potency [8] | Potency [9] | Potency [10] | Potency [11] | Potency [12] | Potency [13] | Potency [14] | Potency [15] | Potency [16] | Potency [17] | Potency [18] | activity, negative = cell killing ([19]; at 108 µM (top of the series), tumour line B) -6.42% | activity, negative = cell killing ([19]; at 108 µM (top of the series), tumour line D) -9.85%
active: Potency ([19]; tumour line A) 44.7 µM

CC1N=C(N)OC1c1ccccc1 (configuration not stated)
inactive: Potency [1] | Potency [2] | Potency [3] | Potency [4] | Potency [5] | Potency [7] | Potency [8] | Potency [9] | Potency [10] | Potency [11] | Potency [12] | Potency [13] | Potency [15] | Potency [17] | Potency [18] | activity, negative = cell killing [19, 22] -8.97% | activity, negative = cell killing [19, 23] -16.1%
active: Potency ([19]; tumour line A) 50.1 µM

CN(C)CCc1c[nH]c2cccc(O)c12
inactive: Potency [1] | Potency [2] | Potency [3] | Potency [4] | Potency [7] | Potency [9] | Potency [10] | Potency [11] | Potency [12] | Potency [13] | Potency [14] | Potency [15] | Potency [17] | Potency [18] | activity, negative = cell killing [19, 22] -8.47% | activity, negative = cell killing [19, 23] -23.4%

CC(Cc1ccccc1)NCCCCl (configuration not stated)
inactive: Potency [1] | Potency [2] | Potency [3] | Potency [5] | Potency [6] | Potency [7] | Potency [8] | Potency [9] | Potency [10] | Potency [11] | Potency [12] | Potency [13] | Potency [14] | Potency [15] | Potency [16] | Potency [17] | Potency [18]

CN1CCc2cc(Cl)c(O)cc2[C@H]2c3ccccc3CC[C@@H]21
active: Potency ([19]; tumour line A) 11.2 µM
inactive: Potency [1] | Potency [2] | Potency [3] | Potency [4] | Potency [5] | Potency [7] | Potency [9] | Potency [10] | Potency [11] | Potency [12] | Potency [15] | Potency [16] | Potency [17] | Potency [18] | activity, negative = cell killing [19, 20] -22.7%

C[C@]12C=CC(=O)C=C1CC[C@@H]1[C@@H]2CC[C@@]2(C)[C@H]1CC[C@]2(C)O
inactive: Potency [1] | Potency [2] | Potency [3] | Potency [4] | Potency [7] | Potency [9] | Potency [10] | Potency [11] | Potency [12] | Potency [13] | Potency [14] | Potency [15] | Potency [16] | Potency [17] | Potency [18] | activity, negative = cell killing [19, 20] -4.86% | activity, negative = cell killing [19, 21] -22.4%
